Reference: PubChem BioAssay (EPA / NIEHS)
Activity calls are given as the source filed them. Rule for the calls: active = hit-call score of the fitted dose curve at least 0.9, where 1 is the maximum; inactive = score below 0.9.

Tests used:
[1] = read-out: flavin-containing dimethylaniline monooxygenases 3 (FMO3), FMO3 (gene 2328); test: LTEA_HepaRG_FMO3: Life Technologies and Expression Analysis (LTEA) Assay for flavin-containing dimethylaniline monooxygenases 3 (FMO3) using HepaRG (AID 2283453); conditions: mRNA level, 48 h; actives raise or lower the signal;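 for AC50: differentiated human HepaRG liver cells in serum-free induction medium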
In short: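 FMO3 transcript quantified by TaqMan qRT-PCR against three housekeeping genes after 48 h chemical exposure of HepaRG cells. Eight-point half-log series, top 100 uM, 0.5% DMSO vehicle; phenobarbital 1mM induction control; up- or down-regulation fitted.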

[2] = read-out: Cytochrome P450 (CYP1A1), CYP1A1 (gene 1543); test: LTEA_HepaRG_CYP1A1: Life Technologies and Expression Analysis (LTEA) Assay for Cytochrome P450 (CYP1A1) using HepaRG (AID 2283454); conditions: mRNA level, 48 h; actives raise or lower the signal
In short: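 qRT-PCR read-out: CYP1A1 transcript normalized to three housekeeping genes, fitted bidirectionally against 0.5% DMSO vehicle baseline. Human HepaRG cells, 48 h chemical exposure, 8-point half-log series topping at 100 uM.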

[3] = read-out: CFLAR gene, CFLAR (gene 8837); test: LTEA_HepaRG_CFLAR: Life Technologies and Expression Analysis (LTEA) Assay for CFLAR gene using HepaRG (AID 2283455); conditions: mRNA level, 48 h; actives raise or lower the signal
In short: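 qRT-PCR read-out (Fluidigm/TaqMan) of CFLAR mRNA, normalized to three housekeeping genes, in differentiated human HepaRG cells after 48 h chemical exposure; 8-point half-log series from 100 uM in 0.5% DMSO; bidirectional curve fitting versus DMSO.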

[4] = read-out: Forkhead box O1 (FOXO1), FOXO1 (gene 2308); test: LTEA_HepaRG_FOXO1: Life Technologies and Expression Analysis (LTEA) Assay for Forkhead box O1 (FOXO1) using HepaRG (AID 2283456); conditions: mRNA level, 48 h; actives raise or lower the signal
In short: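 HepaRG, 48 h exposure, 8-pt half-log series from 100 uM in 0.5% DMSO, duplicates; Fluidigm qRT-PCR mRNA, housekeeping-normalised; bidirectional fit vs DMSO baseline.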

[5] = read-out: growth arrest and DNA damage 45 (GADD45A), GADD45A (gene 1647); test: LTEA_HepaRG_GADD45A: Life Technologies and Expression Analysis (LTEA) Assay for growth arrest and DNA damage 45 (GADD45A) using HepaRG (AID 2283458); conditions: mRNA level, 48 h; actives raise or lower the signal
In short: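 GADD45A expression was measured by TaqMan qRT-PCR against three housekeeping genes (ACTB, GAPDH, POLR2A) after 48 h treatment of HepaRG cells. Eight-point half-log series up to 100 uM in 0.5% DMSO, run in duplicate.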

[6] = read-out: Forkhead box O3 (FOXO3), FOXO3 (gene 2309); test: LTEA_HepaRG_FOXO3: Life Technologies and Expression Analysis (LTEA) Assay for Forkhead box O3 (FOXO3) using HepaRG (AID 2283459); conditions: mRNA level, 48 h; actives raise or lower the signal
In short: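 qRT-PCR readout of FOXO3 transcript, normalized to three housekeeping genes (ACTB, GAPDH, POLR2A); gain or loss fitted against 0.5% DMSO vehicle. HepaRG cells, 48 h chemical exposure, 8-point half-log series, top 100 uM.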

[7] = read-out: ABC Transporter (ABCB1), ABCB1 (gene 5243); test: LTEA_HepaRG_ABCB1: Life Technologies and Expression Analysis (LTEA) Assay for ABC Transporter (ABCB1) using HepaRG (AID 2283460); conditions: mRNA level, 48 h; actives raise or lower the signal
In short: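 HepaRG, 48 h exposure, 8-pt half-log series from 100 uM, 0.5% DMSO vehicle, duplicates. Readout: ABCB1 transcript by Fluidigm TaqMan qRT-PCR, housekeeping-normalized; bidirectional curve fit vs DMSO baseline.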

[8] = read-out: growth arrest and DNA damage 45 (GADD45B), GADD45B (gene 4616); test: LTEA_HepaRG_GADD45B: Life Technologies and Expression Analysis (LTEA) Assay for growth arrest and DNA damage 45 (GADD45B) using HepaRG (AID 2283461); conditions: mRNA level, 48 h; actives raise or lower the signal
In short: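 qRT-PCR read-out (Fluidigm TaqMan, housekeeping-normalized) of mRNA change in human HepaRG cells after 48 h chemical exposure; 8-point curve, top 100 uM, half-log steps, 0.5% DMSO vehicle; gain or loss fitted relative to DMSO baseline.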

[9] = read-out: ABC Transporter (ABCC3), ABCC3 (gene 8714); test: LTEA_HepaRG_ABCC3: Life Technologies and Expression Analysis (LTEA) Assay for ABC Transporter (ABCC3) using HepaRG (AID 2283462); conditions: mRNA level, 48 h; actives raise or lower the signal
In short: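 qRT-PCR read-out of ABCC3 transcript, normalized to three housekeeping genes (ACTB, GAPDH, POLR2A), after 48 h chemical exposure of human HepaRG cells. Eight half-log concentrations, highest 100 uM, in 0.5% DMSO; gain or loss fitted relative to DMSO baseline.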

[10] = CEETOX_H295R_TESTO: CeeTox H295R High-throughput Steroidogenesis Assay for Testosterone (TESTO) (AID 2283457); conditions: actives raise or lower the signal
In short: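 Readout: testosterone quantified by HPLC-MS/MS (C18, ESI positive) after MTBE liquid-liquid extraction of culture medium. Cells were H295R, 48 h chemical exposure per OECD 456 with modifications. Gain or loss of signal fitted relative to DMSO.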

Measured: AC50

O=S(=O)(O)c1ccc(N=Nc2c(O)ccc3cc(S(=O)(=O)O)ccc23)cc1
active: [2] 50 µM
not listed: [10]
inactive: all other assays above

CCCOc1ccc(S(=O)(=O)N2CCN(CC)CC2)cc1-c1nc2c(CC)n(Cc3ccccn3)nc2c(=O)[nH]1
active: [2] 59.8 µM | [7] 2.87 µM
not listed: [10]
inactive: all other assays above

OC[C@H]1O[C@@H]2O[C@H]3[C@H](O)[C@@H](O)[C@@H](O[C@H]4[C@H](O)[C@@H](O)[C@@H](O[C@H]5[C@H](O)[C@@H](O)[C@@H](O[C@H]6[C@H](O)[C@@H](O)[C@@H](O[C@H]7[C@H](O)[C@@H](O)[C@@H](O[C@H]1[C@H](O)[C@H]2O)O[C@@H]7CO)O[C@@H]6CO)O[C@@H]5CO)O[C@@H]4CO)O[C@@H]3CO
active: [2] 26.2 µM
not listed: [10]
inactive: all other assays above

CC(C)CC(C)O (stereo not given)
active: [2] 50 µM
not listed: [10]
inactive: all other assays above

CCc1cccc(CC)c1N
active: [2] 50 µM
not listed: [10]
inactive: all other assays above

NC(=O)N(O)[C@@H]1COc2cc(OCc3ccccc3)ccc21
active: [2] 40.2 µM
not listed: [10]
inactive: all other assays above

CC(=O)c1ccccc1
active: [2] 76.7 µM
not listed: [10]
inactive: all other assays above

CCN(CC)C(=S)SSC(=S)N(CC)CC
active: [2] 51 µM
not listed: [9]
inactive: all other assays above

CCCCCCOC(=O)CC(CC(=O)OCCCCCC)(OC(=O)CCC)C(=O)OCCCCCC
not listed: [7] | [10]
inactive: all other assays above

CNC(C)=O
active: [2] 75.2 µM
not listed: [10]
inactive: all other assays above

CCCCC(CC)C(=O)OCCOCCOCCOC(=O)C(CC)CCCC (stereo not given)
not listed: [7]
inactive: all other assays above

CCCCCCCCCCCCCCO
active: [2] 50 µM
not listed: [10]
inactive: all other assays above

CCCCCOC(C)=O
not listed: [10]
inactive: all other assays above

O=C(O)c1ccc2c(c1)nc(C(=O)NC1CCN(C3CC3)CC1)n2Cc1cc(-c2ccc(Cl)s2)on1
active: [2] 12 µM
not listed: [7] | [10]
inactive: all other assays above

CCCCCCCC/C=C\CCCCCCCC(=O)OC[C@@H](O)[C@H]1OC[C@H](O)[C@H]1O
not listed: [10]
inactive: all other assays above

COc1cc(C(C)C)c2c(c1)S(=O)(=O)N(COc1cc(=O)n3cccc(OCCN4CCCCC4)c3n1)C2=O
inactive: [2] | [4] | [5] | [8]
active: [1] 23 µM | [3] 19.5 µM | [6] 19.4 µM | [9] 22.1 µM

Cc1nccn1-c1ccc(Sc2cccc(C3(C(N)=O)CCOCC3)c2)cc1
active: [1] 9.6 µM | [3] 28.3 µM | [4] 9.73 µM | [5] 10.9 µM | [7] 21 µM | [8] 27.3 µM | [9] 3.65 µM
inactive: [2] | [6]
